Screens from PubChem BioAssay.
An excerpt weighted towards active compounds, which were near 5.1% of everything screened.
S1P3 antag: antagonists of human S1P3 receptor; Q99500; CHO S1P3 NFAT-BLA reporter, FRET fluorescence, antagonist mode; inhibition, % at 4.98 µM; actives 0.27% (n = 170,000); AID 485;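 active = inhibition above the plate cutoff, the mean inhibition of test wells on that plate plus 3 SD, cut at about 28% in these data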;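 also: cells challenged with S1P at its EC80 of 0.8 µM; blue over green emission ratio from cleaved BLA substrate after 4 h stimulation; 0% = S1P-stimulated wells and 100% = unstimulated DMSO-only wells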
RAM network inh: blocks the yeast RAM network. S. cerevisiae dse1pr::URA3 reporter, 5-FOA growth OD615, 2 d; analog-sensitive cbk1-as2 kinase mutant strain. actives 1.8% (n = 190,000). AID 868. inhibition, % at 50 µM;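 active = inhibition above a set limit, 3 SD over mean compound inhibition, cut at about 8.4% in these data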;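 also: 0% = DMSO-only wells with no growth and 100% = 10 µM 1-NA-PP1 full growth; inhibition rescues growth on 5-FOA so higher OD means more RAM inhibition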
S1P4 antagonist: human S1P4 receptor antagonism. actives 0.26% (n = 220,000). inhibition, % at 4.98 µM. S1P4-expressing cells, antagonist mode, reporter read-out; in the data active = inhibition above about 29%;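 also: 0% = wells stimulated with agonist and 100% = vehicle wells without agonist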
ROMK mod: modulates human ROMK potassium channel activity; P48048; Tet-inducible ROMK, thallium flux fluorescence; actives lie on both sides; B-score at 10 µM; actives 2% (n = 130,000); AID 1918;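 active = signal ratio slope over the read window, or its plate-corrected B-score, at least 3 SD from the plate mean, either direction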;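 also: B-score of the F/F0 ratio slope over 7 to 12 s after thallium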
Target sequence (P48048 whole entry, looked up): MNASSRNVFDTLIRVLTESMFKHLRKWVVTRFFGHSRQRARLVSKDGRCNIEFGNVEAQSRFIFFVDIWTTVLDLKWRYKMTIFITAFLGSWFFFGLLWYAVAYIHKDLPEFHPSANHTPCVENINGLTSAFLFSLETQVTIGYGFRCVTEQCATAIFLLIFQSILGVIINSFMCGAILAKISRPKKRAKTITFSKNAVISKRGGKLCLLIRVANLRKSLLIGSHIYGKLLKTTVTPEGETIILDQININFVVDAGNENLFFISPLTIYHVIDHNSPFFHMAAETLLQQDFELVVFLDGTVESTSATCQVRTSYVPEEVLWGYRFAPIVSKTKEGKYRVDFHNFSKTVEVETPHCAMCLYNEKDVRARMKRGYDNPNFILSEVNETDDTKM
Cl transport mod: KCC2 (human) Cl- transport modulation; Q9H2X9; KCC2 cells, thallium flux FluoZin-2 fluorescence; B-score of Tl+ flux slope (higher = more flux/activation; lower = inhibition) at 10 µM; actives 2.2% (n = 190,000); AID 1456;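 active = thallium flux slope and its plate-corrected score both differing from the plate sample mean at a set confidence after two filtering rounds, in either direction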;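 also: slope of fluorescence scaled to starting intensity during 10 to 20 s after thallium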
S1P4 agonist: human S1P4 receptor agonism | O95977 | S1P4-expressing cell line, agonist reporter assay | activation, % at 4.98 µM | actives 0.35% (n = 220,000) | AID 1509; in the data active = activation above about 11%;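 also: 0% = DMSO vehicle and 100% = reference agonist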
* = called active by the depositor; · = no result shown.

SMILES	S1P3 antag	RAM network inh	S1P4 antagonist	ROMK mod	Cl transport mod	S1P4 agonist
COc1ccc(C(=O)C(OC(=O)c2ccccc2)c2ccccc2)cc1 (centres undefined)	·	10*	-10	1	-0.51	0
COc1ccc(OCC(O)CN2CCN(c3ccccc3)CC2)cc1 (centres undefined)	-29	2	10	-0.34	0.15	0
CC(=O)Nc1ccc(S(=O)(=O)N2CCN(Cc3cccc([N+](=O)[O-])c3)CC2)cc1	-2	-1	-22	-0.92	0.54	-1
C=CCn1c(SCC(=O)Nc2ccc(C(=O)OC(C)C)cc2)nnc1-c1cccs1	11	8.7*	2	0.63	-0.061	0
CCN(C(=O)COc1cccc2cccnc12)C1CCS(=O)(=O)C1 (centres undefined)	-8	2	-20	0.07	-0.046	2
CC(NC(=O)CCCCCN1C(=O)c2ccccc2C1=O)c1ccc2c(c1)CCCC2 (centres undefined)	·	9.1*	1	·	·	-2
CCOC(=O)c1cc(CC)sc1NC(=O)c1cc(OC)c(OC)c(OC)c1	·	11*	-4	0.7	·	0
O=C(C[n+]1ccc2ccccc2c1)c1ccc(NC(=O)c2ccccc2)cc1	-40	1	-6	-0.3	0.54	-1
COc1cccc(NS(=O)(=O)c2ccc(OC)c(OC)c2)c1	63*	1	-19	·	0.48	1
CCOC(=O)N1CCN(C(=O)CN(Cc2ccccc2)S(C)(=O)=O)CC1	-14	4	-4	0.78	0.44	-1
CN(C1CCCCC1)S(=O)(=O)c1ccc(NC(=S)NC(=O)c2cccs2)cc1	·	3	-38	·	17*	0
CCOc1ccccc1N1CCN(Cc2cn[nH]c2-c2ccc(F)cc2)CC1	-8	·	4	·	-0.094	1
CCOC(=O)c1sc2ccccc2c1OC(=O)c1ccccc1OC	15	10*	8	·	0.079	0
NC(=O)C1(N2CCCCC2)CCN(C(=S)Nc2ccc(F)c(Cl)c2)CC1	-7	0	-16	-0.44	0.31	1
COc1ccc(S(=O)(=O)n2ccc(-c3cnc(-c4ccccc4)s3)n2)cc1	·	9.3*	-17	·	·	-2
CC(C)c1ccc(CNc2nc3nc4c(c(=O)n3[nH]2)CCC4)cc1	0	4	-10	-1.6	-0.58	-1
Cc1cccn2c(=O)c(C=O)c(N3CCSCC3)nc12	-11	·	-9	-0.031	-0.2	0
N#CCCC(CCC#N)C1=NCCc2ccccc21	-6	·	-11	·	0.027	0
O=C(Cc1cn(Cc2cccc(Cl)c2)c2ccccc12)N1CCCCCC1	-3	3	-10	·	-0.57	2
COc1cc(/C=N/NS(=O)(=O)c2ccc(C)c([N+](=O)[O-])c2)ccc1O	-7	0	8	-0.15	0.74	0
C=CCSc1nnc(NC(=O)c2nc(SCC)ncc2Cl)s1	·	8.4*	-3	·	·	-3
Cc1ccc(C2c3sc(=O)[nH]c3SC3C(=O)NC(=O)C32)cc1 (centres undefined)	-9	2	-12	-1.6	-6.8*	1
O=C(COc1ccc(Br)cc1Cl)NC1CCCCC1	11	8.9*	1	-0.02	0.27	1
COc1cc(/C=C(\C#N)C(=O)Nc2cccnc2)ccc1OC(C)C	-10	0	-15	·	-0.91	0
COc1ccc(-c2cc(C(F)(F)F)nc(SCCC(=O)NCc3ccccc3)n2)cc1	·	9.6*	3	·	0.18	1
FC(F)(F)c1ccnc(NCc2ccco2)n1	10	·	-29	-0.4	-0.85	3
COc1ccc(NC(=O)c2csc(Cc3ccccc3)n2)cc1	·	4	-12	0.33	·	2
O=C(C(Cc1ccccc1)n1cccc1)N1CCN(c2cccc(Cl)c2)CC1 (centres undefined)	·	8.7*	-1	·	-0.0054	1
COc1cc(OC)cc(-c2nnc(SCc3c(F)cccc3Cl)o2)c1	-47	8.9*	-5	·	-0.056	3
COc1cccc(OCCNC(=O)c2ccccc2Sc2ccccc2C#N)c1	3	4	-16	·	0.039	-2
